This is an account of results in PubChem BioAssay AID686978 (National Center for Advancing Translational Sciences (NCATS), 2013).

Molecules are shown by their SMILES. In all, about 420,000 compounds went through this assay and about 64,000 (15%) were called active. About 27% were inconclusive and are not listed. Calls follow the shape of the dose curve; as a rule, active = well fitted inhibition curve with a large enough effect; inconclusive = small, poorly fitted or top-dose-only effect; inactive = flat fitted curve, though single readings scatter. Not all results are given here.
% is scaled to controls: 0 for no effect and ±100 for the full control effect; potency is read from the fitted curve at half-maximal effect.

The assay can be described thus: qHTS for Inhibitors of human tyrosyl-DNA phosphodiesterase 1 (TDP1): qHTS in cells in absence of CPT. Also: nearly all actives have a fitted effect of over 55% in size. To be noted: DT40 Tdp1-/- hTDP1 cells, no CPT, ATP luminescence, 48 h; activity change, negative = growth inhibition: at 46.2 µM (top of the series). The essentials: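 Chicken DT40 Tdp1-/- cells complemented with human TDP1, screened without camptothecin (DMSO vehicle only), 400 cells/well. Compounds pin-transferred, cells incubated at 37 °C for at least 48 hr. Growth read as ATP-dependent luminescence (CellTiter-Glo, 30 min at RT).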
(In general: qHTS replaces the single test concentration by a dilution series.)
As for `O=C(O)c1cc(S(=O)(=O)NC2CCCc3ccccc32)ccc1O` (stereo unspecified), the “activity change, negative = growth inhibition” value was 10.8% (inactive). In the case of `Cc1sc2nc(CSCC(=O)Nc3c(Cl)cccc3Cl)[nH]c(=O)c2c1C`, the Potency is 9.2 µM (active). `CCC(C)(NC(=O)c1ccccn1)C(=O)NC1CCCCC1` (stereo unspecified): the “activity change, negative = growth inhibition” value was 10.8% (inactive). With `Cc1cccc(OCC(=O)NCCCNC(=O)c2ccccn2)c1`, the “activity change, negative = growth inhibition” value is 3.27% (inactive). Same read-out and setting: for `N#Cc1ccc[n+](CC(=O)c2ccc(O)c(O)c2)c1` the value was -17.2% (inactive). Regarding `O=C(O)/C=C/c1ccc(OCCCF)cc1`, the “activity change, negative = growth inhibition” value is 7.32% (inactive).

Take `CCN(CC)S(=O)(=O)c1ccc(OC(C)C)c(N)c1`: the “activity change, negative = growth inhibition” value was -17.6% (inactive). With `CC1=CC(=NNS(=O)(=O)c2ccc([N+](=O)[O-])cc2)CC(C)(C)C1`, the “activity change, negative = growth inhibition” value is -5.62% (inactive). On the same count and under the same terms, for `CCOc1cccc(/C(O)=C2/C(=O)C(=O)N(CCOC)C2c2ccncc2)c1` (stereo unspecified) the value was -0.467% (inactive).

In the case of `COC(=O)c1cn(CC(=O)NCc2cccs2)c2ccccc12`, the “activity change, negative = growth inhibition” value is 0.284% (inactive). On to `NC(=O)C1(N2CCCCC2)CCN(C(=O)c2ccc(C#Cc3ccccc3)o2)CC1`, for which the “activity change, negative = growth inhibition” value is -29.5% (inactive).

Consider `CCC(=O)N1CCC(C(N)=O)(N2CCCCC2)CC1`, for which the “activity change, negative = growth inhibition” value was -3.17% (inactive). As for `O=S(=O)(c1ccccc1)c1nc(-c2ccccc2)oc1NCCCN1CCOCC1`, the “activity change, negative = growth inhibition” value is -16.3% (inactive). As to `COc1ccccc1N1CCN(C(=O)Cn2nnc(-c3cccs3)n2)CC1`, the “activity change, negative = growth inhibition” value was -19.7% (inactive). For `CCOc1ccc(-n2cnnn2)cc1S(=O)(=O)N1CCC(C)CC1C` (stereo unspecified), the “activity change, negative = growth inhibition” value was -22.2% (inactive). Regarding `CCCCCNC(=O)Cc1ccc(OC)cc1`, the “activity change, negative = growth inhibition” value was -23% (inactive). As to `C=C(C)C(=O)O[C@H]1C/C(C)=C\C(=O)/C=C(\C)[C@H](O)[C@@H]2OC(=O)C(=C)[C@@H]21`, the Potency is 1.16 µM (active). `c1ccc(Cc2c(-c3ccco3)nc3c4ccccc4ccn23)cc1`: the Potency is 20.6 µM (active). With `CCn1c(CNC(=O)C23CC4CC(CC(C4)C2)C3)nnc1SCC(=O)Nc1ccc(OC)cc1`, the “activity change, negative = growth inhibition” value is -26.1% (inactive). With `OC1CSc2nc3ccccc3n2C1` (stereo unspecified), the “activity change, negative = growth inhibition” value was 4.08% (inactive). Consider `Cc1cc(C)nc(Nc2n[nH]c(-c3ccccc3N)n2)n1`, for which the “activity change, negative = growth inhibition” value was -26.2% (inactive). The same measure, in the same setting: for `O=C1c2ccncc2C(=O)N1C1CCCCC1` the value was 3.68% (inactive); for `Cc1cn(C)c(CC(=O)NCc2ccccc2)c1C(=O)O`, 10% (inactive). With `Cc1ccc(CSc2nnc(-c3cnccn3)n2C)cc1`, the “activity change, negative = growth inhibition” value was -21.9% (inactive). For the compound `COc1cccc(CNC(=O)CCC2CCCN(C(=O)c3ccc(F)c(Cl)c3)C2)c1` (stereo unspecified), the Potency is 18.4 µM (active).

In the case of `Cn1c(=O)n(C)c2cc(S(=O)(=O)Nc3ccc(F)cc3)ccc21`, the Potency was 20.6 µM (active). As to `NC(=O)c1nsc(C(=O)N(CCCN2CCOCC2)C(C(=O)NC2CCCCC2)c2ccc(Cl)cc2)c1N` (stereo unspecified), the “activity change, negative = growth inhibition” value is 1.3% (inactive).

For `O=C(Nc1sc2c(c1-c1nc3ccccc3[nH]1)CCCC2)C1CC1`, the “activity change, negative = growth inhibition” value was -0.787% (inactive). Regarding `CCCc1ccc(OCc2ccc(C(=O)N/N=C/c3cccc([N+](=O)[O-])c3)o2)c(OC)c1`, the Potency was 6.51 µM (active).

As for `O=C1C(Cc2ccc(O)cc2)NC(=S)N1Cc1ccccc1` (stereo unspecified), the “activity change, negative = growth inhibition” value was 9.72% (inactive). For the compound `CCc1ccc(S(=O)(=O)Nc2cc3c(cc2N2CCCCC2)n(C)c(=O)c(=O)n3C)cc1`, the “activity change, negative = growth inhibition” value is -11.4% (inactive). Consider `O=C(c1cc(-c2cccc(O)c2)on1)N1CCc2ccccc2C1`, for which the “activity change, negative = growth inhibition” value was -24.1% (inactive). Take `COc1ccc(S(=O)(=O)NC(C)c2ccccc2)cc1C(=O)N1CCCCC1` (stereo unspecified): the “activity change, negative = growth inhibition” value was -5.94% (inactive).

For the compound `Cc1ccc(-c2cn3c(n2)sc2cc(C(=O)NCCCc4ccccc4)ccc23)cc1`, the Potency is 8.2 µM (active).

Take `C/C(N)=C(/C#N)C(=O)COC(=O)C1CCN(C(=O)c2ccc(Cl)cc2)CC1`: the “activity change, negative = growth inhibition” value was -29.6% (inactive). Turning to `CN(C)C(=O)c1cccc(-c2cnc3c(NC=O)cc(-c4ccc(F)cc4)cn23)c1`, the Potency is 6.51 µM (active).

Take `O=C(COC(=O)c1ccccc1SCC(=O)NC1CCCCC1)NC1CCCCC1`: the “activity change, negative = growth inhibition” value was -14.5% (inactive). For `Cc1cc(C(=O)COc2ccccc2[N+](=O)[O-])c(C)n1-c1cccc(S(=O)(=O)N2CCOCC2)c1`, the Potency is 23.1 µM (active). With `O=C(Nc1ccccc1N1CCOCC1)c1ccncc1`, the “activity change, negative = growth inhibition” value is -5.12% (inactive). On the same count and under the same terms, the result for `CN1CCC(=NNC(=O)CN(c2cccc(Cl)c2)S(C)(=O)=O)CC1` reads -7.27% (inactive); that for `Cc1ccccc1S(=O)(=O)NC(=O)C1(C)CCN1C(=O)Cc1ccc(Cl)cc1Cl` (stereo unspecified), 3.67% (inactive). On to `O=C(N/N=C/c1c[nH]c2ccccc12)c1ccccc1O`, for which the “activity change, negative = growth inhibition” value is -15.3% (inactive).

As for `O=C(O)c1ccc(F)c(S(=O)(=O)Nc2ccccc2)c1`, the “activity change, negative = growth inhibition” value is -25.1% (inactive). On to `O=c1c(CCc2ccccc2)nc2cncnc2n1C1CC1`, for which the “activity change, negative = growth inhibition” value was -20.2% (inactive). For `COc1cc(OC)cc(C(=O)N[C@H](C(=O)Nc2nc3ccccc3[nH]2)C(C)C)c1`, the Potency was 2.59 µM (active). Take `COc1cc(C(=O)NCCS(=O)(=O)N2CCN(c3ccccc3)CC2)cc(OC)c1OC`: the Potency was 20.6 µM (active). As for `CCCC(=O)Nc1ccc(C(=O)N/N=C/c2ccc[nH]2)cc1`, the “activity change, negative = growth inhibition” value was -23.6% (inactive).

For the compound `CCN1CCC2(CCN(Cc3cn[nH]c3-c3ccc(OC)c(F)c3)C2)C1` (stereo unspecified), the “activity change, negative = growth inhibition” value was 2.99% (inactive). For `CSC1=NN(c2ccccc2)CN(c2ccccc2)N1C`, the “activity change, negative = growth inhibition” value was -24.6% (inactive).

`COc1ccc(-c2nc3cnccn3c2NC2CCCCC2)cc1-c1cccc(Cl)c1`: the Potency was 25.9 µM (active). Consider `Cc1ccc(OCCCn2c(=O)oc3ccccc32)cc1`, for which the “activity change, negative = growth inhibition” value is 11.2% (inactive).
